The panel holds about 83,000 compounds, 20% with a hit somewhere; the sample as a whole holds those more often.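 Plates (96-well) were seeded with cells, treated with compound at one concentration, and incubated for 48 hours before percent growth was determined.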 Calls of active or inactive are those of the source.
Test system: BT-549 breast
Test: NCI-60 one-dose screen, 48 h (100 = growth as untreated, 0 = no growth, -100 = all killed)
Conditions: 10 µM unless noted
Method: Growth inhibition of the BT-549 human tumor cell line is measured as a screen for anti-cancer activity. Cells are grown in 96 well plates and exposed to the test compound for 48 hours. Compounds are tested at a single concentration, which is 10^-5 M for most compounds. The reported endpoint is percent growth (GI% or GIPRCNT), where numbers from 0 - 100% represent growth inhibition, and numbers from -100% - 0 represent cell death. For example, a value of 40 represents 60% growth inhibition. A value of 0 means no net growth occurred over the course of the experiment. A value of -40 indicates 40% of cells at the beginning of the experiment died by the end of the experiment. A value of -100 means all cells are dead at the end of the experiment.
NCI-60 Human Tumor Cell Lines Screen was performed using the standard one-dose NCI protocol, which is described in more detail at https://dtp.cancer.gov/discovery_development/nci-60/default.htm.
Compounds with GIPRCNT values below 10 were considered active. Activity score was based on GIPRCNT using the following formula: […]
Score is 0 for GIPRCNT values of 100 or above, 50 for GIPRCNT values of 0, and 100 for GIPRCNT values of -100.

| Compound | growth |
| --- | --- |
| CN(C)CCCC(=O)Nc1ccc(Cn2nnc3c2C(=O)c2nnn(Cc4ccc(NC(=O)CCCN(C)C)cc4)c2C3=O)cc1 | 80.5% (inactive) |
| C[C@@H]1CC[C@@H]2[C@@H]1[C@H](OC(=O)/C=C/c1ccccc1)[C@]1(c3ccccc3)C[C@@H](OC(=O)CO)[C@@]2(C)O1 | 17.1% (inactive) |
| C=C1CC[C@@H]2[C@](C)(COC(C)=O)[C@H](OC(C)=O)CC[C@@]2(C)[C@@H]1CC(Nc1ccc(S(=O)(=O)Nc2nc(C)cc(C)n2)cc1)C1=CCOC1=O (stereo not given in full) | 71.9% (inactive) |
| CN1CCN(Cc2ccc(NC(=O)c3cncc(C#Cc4cnc(N)c5cccnc45)c3)cc2C(F)(F)F)CC1 | 38.9% (inactive) |
| CCNS(=O)(=O)c1ncnc2nc[nH]c12 | 129% (inactive) |
| Cc1cc(Cl)ccc1Nc1nc(C(F)(F)F)ccc1C(=O)N/N=C/c1ccc(F)cc1 | 3.74% (active) |
| O=C1Nc2ccccc2/C1=C/C(=N/c1nnc(-c2ccc(Cl)cc2)s1)c1ccccc1 | 31.9% (inactive) |
| COc1c(Cl)cc(Cl)cc1Cl | 120% (inactive) |
| CC/C=C\C[C@H](O)C/C=C1/C(=O)C=C[C@@H]1C/C=C\CCCC(N)=O | -12.6% (active) |
| CC1(C)CC(=O)C(c2c(-c3ccccc3)[nH]c3[nH]c(=S)[nH]c(=O)c23)=C(O)C1 | 106% (inactive) |
| CCCCCCCCCCCCCCCCNCCC[C@@H](C)[C@H]1CC[C@H]2[C@@H]3[C@H](OCCCN)C[C@@H]4C[C@H](OCCCN)CC[C@]4(C)[C@H]3C[C@H](OCCCN)[C@]12C | -26% (active) |
| O=C1c2cc3c(cc2-c2c1c1cc(Cl)c(Cl)cc1c(=O)n2C[C@H](O)CO)OCO3 | -10.3% (active) |
| c1ccc(Sc2ncnc3ccccc23)cc1 | 51.6% (inactive) |
| O=C(Nc1cccc2[nH]c(C(F)(F)F)nc12)c1ccc(Br)cc1F | 19.4% (inactive) |
| O=[N+]([O-])c1cccc(-c2nc3sccn3c2-c2ccnc(NCCNS(=O)(=O)c3ccc(C(F)(F)F)cc3)n2)c1 | 26.4% (inactive) |
| O=C(Nc1ccc(Oc2ccc(F)cc2)c(Cl)c1)c1cccnc1 | 92.5% (inactive) |
| COc1ccc(/C=N\NC(=O)c2ccncc2)cc1O | 98.1% (inactive) |
| O=[N+]([O-])c1cccc(-c2nc3sccn3c2-c2ccnc(NCCCNS(=O)(=O)c3ccc(F)cc3)n2)c1 | -12.1% (active) |
| O=C1Nc2c(ccc(Cl)c2Cl)/C1=C/c1cc(Br)c(O)c(Br)c1 | 29.2% (inactive) |
| NC(=S)N/N=C/c1cc(-c2cccc(N)c2)ccn1 | 55.4% (inactive) |

| Compound | growth |
| --- | --- |
| COc1cc(NCCCCCN=C(N)NC(N)=NC(C)C)c2ncccc2c1 | -0.951% (active) |
| O=C1Nc2ccccc2C12CC(c1ccc(Cl)cc1)=NN2 (stereo not given) | 98.5% (inactive) |
| O=C(O)C(O)C(O)C(=O)O.[NH-]C1CCCCC1[NH-].[Pt+2] (stereo not given) | 108% (inactive) |
| CSc1nc(NCCO)c(C#N)c(-c2cccc(N)c2)n1 | 98% (inactive) |
| C=C1CCC2C3(C)COC(c4ccccc4Br)OC3CCC2(C)C1C/C=C1/C(=O)OCC1OC(C)=O (stereo not given) | -74.2% (active) |
| CCN(CC)CCC(=O)Nc1ccc(Cn2nnc3c2C(=O)c2nnn(Cc4ccc(NC(=O)CCN(CC)CC)cc4)c2C3=O)cc1 | -94.2% (active) |
| Nc1nc(-c2ccc(F)cc2)cc(-c2cnn(-c3ccccc3)n2)n1 | 119% (inactive) |
| CCOC(=O)c1cnc2ccc(OC)cc2c1Nc1cccc(S(=O)(=O)NC)c1 | 80.1% (inactive) |
| CC[C@@H](C)OC(=O)c1nn(C(C)=O)c2ccccc12 | 105% (inactive) |
| OC(c1cc(-c2ccccc2)nc2ccc(Cl)cc12)C1CCCCN1 (stereo not given) | 91.5% (inactive) |
| COCCCN=C(N)c1ccc(NC(=O)c2ccc(C(=O)Nc3ccc(C(N)=NCCCOC)cc3)cc2)cc1 | 78.6% (inactive) |
| CS(=O)(=O)c1ccc(-c2cnc3ccc(-c4cccc(S(C)(=O)=O)c4)nn23)cc1 | 23% (inactive) |
| Cc1ccc(-c2nc(/C=N/Nc3cc(C)nc4ccc(Cl)cc34)c(C)o2)cc1 | 97% (inactive) |
| CCOC(=O)/C=C/c1ccc(C(=O)OCC)[nH]1 | 88.2% (inactive) |
| CC(C)(C)n1cc(-c2ccnc(NCCNS(=O)(=O)c3ccccc3)c2)c(-c2cccc(O)c2)n1 | 26.4% (inactive) |
| O=C1c2cc3c(cc2-c2c1c1cc(Cl)c(Cl)cc1c(=O)n2CCCn1ccnc1)OCO3 | 19.1% (inactive) |
| Cc1ccc2c(NCCCN(C)C)c3c(C)nn(C)c3nc2c1 | 54.3% (inactive) |
| CCN(CC)c1ccc(/C=C/C2=[N+](C)c3ccccc3C2(C)C)cc1 | 0.697% (active) |
| C=C1CC2(OC1=O)C(=O)N(CCCCCCCCCCCCN1C(=O)C3(CC(=C)C(=O)O3)c3ccccc31)c1ccccc12 (stereo not given) | 84% (inactive) |
| C#Cc1nc(Nc2cc(C)[nH]n2)c2ccccc2n1 | -34.9% (active) |

Reference: PubChem BioAssay (NCI)
